Test results as given in PubChem BioAssay (Tox21).
Inconclusive results are not listed. A call without a number means that no potency is given here. The source made the active and inactive calls. Calls come from the whole dose curve.

Molecular target: Beta-2 adrenergic receptor (Homo sapiens) (UniProt P07550)
Test: Adrenergic beta2 receptor (ADRB2) small molecule agonists, cell-based qHTS assay (AID 1963593);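 for activation: CHO cells stably overexpressing human ADRB2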
Outline: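 CHO cells stably over-expressing ADRB2 were plated overnight at 37C, then dosed with compounds plus a stimulation mix containing 100uM IBMX and 25uM Ro-20-1724 for 0.5hr at room temperature. cAMP was measured by HTRF competition, 1hr.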
Potency is the fitted concentration of half-maximal effect.

Chain of Beta-2 adrenergic receptor (Homo sapiens) (P07550 whole entry, looked up): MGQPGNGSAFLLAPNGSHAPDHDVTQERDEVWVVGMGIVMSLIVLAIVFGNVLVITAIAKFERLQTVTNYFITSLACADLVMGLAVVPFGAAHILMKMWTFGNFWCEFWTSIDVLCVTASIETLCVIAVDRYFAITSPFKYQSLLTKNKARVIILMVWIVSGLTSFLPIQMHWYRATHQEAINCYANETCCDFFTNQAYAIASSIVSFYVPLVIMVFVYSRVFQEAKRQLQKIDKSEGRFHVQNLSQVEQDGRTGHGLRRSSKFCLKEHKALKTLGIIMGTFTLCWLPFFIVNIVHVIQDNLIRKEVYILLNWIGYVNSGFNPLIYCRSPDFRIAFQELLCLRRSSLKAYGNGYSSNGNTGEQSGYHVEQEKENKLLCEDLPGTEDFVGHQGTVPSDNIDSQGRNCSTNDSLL

In the case of `Cc1c([N+](=O)[O-])cc2c(c1[N+](=O)[O-])C(C)(C)CC2(C)C`, the Potency is reported as “inactive”.
`CCC1COC(Cn2cncn2)(c2ccc(Cl)cc2Cl)O1` (centres undefined) was tested, and the Potency was “inactive”.
For `CCOC(=O)c1ncn2c1CN(C)C(=O)c1c(I)cccc1-2`, the Potency was “inactive”.
For `COC(=O)C(c1ccccc1)C1CCCCN1` (centres undefined), the Potency was “inactive”.
For `C[C@@H]1CC2=CC(=O)CC[C@@H]2[C@H]2CC[C@@]3(C)[C@@H](CC[C@]3(C)O)[C@@H]21`, the Potency was “inactive”.
With `CCOC(=O)NC(C)(C)Cc1ccc(Cl)cc1` the Potency was “inactive”.
For `OC(Cn1cncn1)(c1ccc(F)cc1)c1ccccc1F` (centres undefined), the Potency was “inactive”.
With `C[N+](C)(C)CCOC(=O)C(O)(c1ccccc1)c1ccccc1` the Potency was “inactive”.
For `CCC(=O)C(CCN(C)C)(c1ccccc1)c1ccccc1`, the Potency was “inactive”.
`CCCCCCCCCCCCN(C)C` was tested, and the Potency was “inactive”.
With `N#CCCSCCC#N` the Potency was “inactive”.
In the case of `BrCCCCBr`, the Potency is reported as “inactive”.
In the case of `II`, the Potency is reported as “inactive”.
With `C[C@]12CC[C@H]3[C@@H](CCC4=CC(=O)CC[C@@]43C)[C@@H]1CC[C@@H]2C(=O)O` the Potency was “inactive”.
`ClC(Cl)=C(Cl)Cl` was tested, and the Potency was “inactive”.
In the case of `COc1ccc(CN2CCNCC2)c(OC)c1OC`, the Potency is reported as “inactive”.
In the case of `CC1(c2ccc(Oc3ccccc3)cc2)OC(=O)N(Nc2ccccc2)C1=O` (centres undefined), the Potency is reported as “inactive”.
For `CC(Cc1ccccc1)N(C)Cc1ccco1` (centres undefined), the Potency was “inactive”.
`Clc1ccc(C2(Cn3cncn3)CC(Br)CO2)c(Cl)c1` (centres undefined) was tested, and the Potency was “inactive”.
In the case of `CC/C(=N\OC/C=C/Cl)C1=C(O)CC(C2CCOCC2)CC1=O` (centres undefined), the Potency is reported as “inactive”.
For `O=S1(=O)OCCO1`, the Potency was “inactive”.
`CC1NCCOC1c1ccccc1` (centres undefined) was tested, and the Potency was “inactive”.
With `[As]#[In]` the Potency was “inactive”.
`COC1CC(=C(c2cccs2)c2cccs2)C[N+](C)(C)C1` (centres undefined) was tested, and the Potency was “inactive”.
In the case of `ClC=C(Cl)Cl`, the Potency is reported as “inactive”.
With `NC(=O)C(Cl)Cl` the Potency was “inactive”.
`CNC(C)Cc1ccccc1OC` (centres undefined) was tested, and the Potency was “inactive”.
For `CCCSC(=O)N(CCC)CCC`, the Potency was “inactive”.
With `ClCc1cccc(Cl)c1` the Potency was “inactive”.
With `C=CCC1([C@H](C)CCC)C(=O)NC(=O)NC1=O` the Potency was “inactive”.
In the case of `COc1ccc(C(=O)N2CCCC2=O)cc1`, the Potency is reported as “inactive”.
`CCN(CC)C(=O)Cl` was tested, and the Potency was “inactive”.
`O=C1OC(CCN2CCCCC2)OC1(c1ccccc1)c1ccccc1` (centres undefined) was tested, and the Potency was “inactive”.
In the case of `CC(C)NCC(O)c1ccccc1Cl` (centres undefined), the Potency is reported as 668 nM (active).
For `O=C(NC(=O)c1cc(F)c(F)cc1Cl)Nc1cc(F)ccc1N1CCC(C(=O)O)CC1`, the Potency was “inactive”.
With `CO/C=C(/C(=O)OC)c1ccccc1COc1cccc(C(F)(F)F)n1` the Potency was “inactive”.
For `[F][Sn]([c]1ccccc1)([c]1ccccc1)[c]1ccccc1`, the Potency was “inactive”.
In the case of `Nc1c(Cl)c(F)nc(OCC(=O)O)c1Cl`, the Potency is reported as “inactive”.
With `Cc1c([N+](=O)[O-])c(C)c([N+](=O)[O-])c(C(C)(C)C)c1[N+](=O)[O-]` the Potency was “inactive”.
`CN/C(=N\[N+](=O)[O-])NCc1cnc(Cl)s1` was tested, and the Potency was “inactive”.
For `CCCCC(=O)Cl`, the Potency was “inactive”.
`CSC1=N[C@@](C)(c2ccccc2)C(=O)N1Nc1ccccc1` was tested, and the Potency was “inactive”.
In the case of `O=C(O)C(Br)CBr` (centres undefined), the Potency is reported as “inactive”.
For `N#C/C=C/c1ccccc1`, the Potency was “inactive”.
With `Cc1cccc(Cc2cnc[nH]2)c1C` the Potency was “inactive”.
`CCOC(=O)OC1=C(c2cc(C)ccc2C)C(=O)NC12CCC(OC)CC2` (centres undefined) was tested, and the Potency was “inactive”.
`CN1C(=O)CN=C(c2ccccc2)c2cc([N+](=O)[O-])ccc21` was tested, and the Potency was “inactive”.
For `CCN(CCO)CCn1c(Cc2ccccc2)nc2c1c(=O)n(C)c(=O)n2C`, the Potency was “inactive”.
`CC(=O)OCC1=C(C(=O)O)N2C(=O)[C@@H](N)[C@H]2SC1` was tested, and the activation was 15.1% [at 19 µM] (inactive).
For `CSSC`, the Potency was “inactive”.
`CCCCCCCCCCCCCCCCCCn1cc[n+](C)c1` was tested, and the Potency was “inactive”.
`O=C(NC(=O)c1c(F)cccc1F)Nc1ccc(Oc2ccc(C(F)(F)F)cc2Cl)cc1F` was tested, and the Potency was “inactive”.
For `FC(F)OC(F)(F)C(F)Cl` (centres undefined), the Potency was “inactive”.
`CCN[C@@H](C)Cc1ccccc1` was tested, and the Potency was “inactive”.
